Source: PubChem BioAssay (EPA / NIEHS)
Inconclusive results are not listed. The source made the active and inactive calls. How the source made its calls, unless noted: active means hit-call score of the fitted dose curve at least 0.9, where 1 is the maximum; inconclusive means response in the unintended direction; inactive means score below 0.9.

Key:
[1] = molecular target: Retinoic acid receptor RXR-alpha (Homo sapiens) (UniProt P19793); assay: OT_NURR1_NURR1RXRa_0480: Odyssey Thera (OT) 8-hour HEK293T Protein Complementation Assay for Nurr1/retinoid X receptor (RXR) (AID 2283385)
Sequence of Retinoic acid receptor RXR-alpha (Homo sapiens) (P19793 whole entry, looked up, the tested form may be a part): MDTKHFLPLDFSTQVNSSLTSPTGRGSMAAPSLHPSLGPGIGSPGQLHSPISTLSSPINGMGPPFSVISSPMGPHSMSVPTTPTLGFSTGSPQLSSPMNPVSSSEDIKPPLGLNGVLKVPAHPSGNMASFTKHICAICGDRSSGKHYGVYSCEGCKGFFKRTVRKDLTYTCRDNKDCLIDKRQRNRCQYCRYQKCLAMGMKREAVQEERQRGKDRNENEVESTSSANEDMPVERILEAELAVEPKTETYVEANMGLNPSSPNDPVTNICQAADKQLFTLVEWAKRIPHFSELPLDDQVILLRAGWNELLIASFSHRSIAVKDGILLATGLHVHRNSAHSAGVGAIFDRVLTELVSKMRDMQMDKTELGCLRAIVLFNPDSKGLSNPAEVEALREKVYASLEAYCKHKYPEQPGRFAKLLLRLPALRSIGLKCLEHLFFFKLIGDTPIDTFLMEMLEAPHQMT
Summary of the method: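 Interaction of bait and prey reconstitutes a functional reporter, whose fluorescence was measured in HEK293T cells dosed with compound for 8 hours. Signal gain relative to DMSO defined the single endpoint.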

[2] = molecular target: Retinoic acid receptor RXR-alpha (Homo sapiens) (UniProt P19793); assay: OT_NURR1_NURR1RXRa_1440: Odyssey Thera (OT) 24-hour HEK293T Protein Complementation Assay for Nurr1/retinoid X receptor (RXR) (AID 2283386)
Summary of the method: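 Steps: fragment-tagged Nurr1 and RXRα expressed in HEK293T; compounds added; after 24 h, complemented reporter quantified by fluorescence intensity; signal increase over DMSO fitted as the single endpoint.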

[3] = molecular target: Peroxisome proliferator-activated receptor gamma (Homo sapiens) (UniProt P37231); assay: OT_PPARg_PPARgSRC1_0480: Odyssey Thera (OT) 8-hour Protein-Complementation Assay for Peroxisome Proliferator-activated Receptor Gamma / SRC-1 Co-activator (AID 2283387)
Sequence of Peroxisome proliferator-activated receptor gamma (Homo sapiens) (P37231 whole entry, looked up, the tested form may be a part): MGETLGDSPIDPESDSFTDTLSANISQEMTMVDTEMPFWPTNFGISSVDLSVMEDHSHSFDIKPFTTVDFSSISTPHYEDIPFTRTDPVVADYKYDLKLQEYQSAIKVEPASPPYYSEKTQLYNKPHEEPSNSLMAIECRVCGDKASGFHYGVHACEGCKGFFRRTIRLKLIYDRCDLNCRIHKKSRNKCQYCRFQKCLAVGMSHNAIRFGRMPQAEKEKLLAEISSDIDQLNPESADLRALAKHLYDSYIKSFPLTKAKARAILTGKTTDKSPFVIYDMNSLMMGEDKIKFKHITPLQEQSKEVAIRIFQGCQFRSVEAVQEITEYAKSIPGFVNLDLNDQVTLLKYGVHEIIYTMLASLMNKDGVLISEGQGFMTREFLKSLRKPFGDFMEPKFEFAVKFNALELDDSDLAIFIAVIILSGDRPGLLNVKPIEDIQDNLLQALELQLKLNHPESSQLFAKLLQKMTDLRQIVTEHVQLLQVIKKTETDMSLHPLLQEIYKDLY
Summary of the method: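 HEK293T transiently transfected with PPARg and SRC-1 fused to Venus YFP fragments, compounds 8 h at 37C. Fixed, Draq5-stained cells imaged; nuclear/cytoplasmic 488 nm fluorescence ratio over at least 350 cells per image; gain fitted versus DMSO.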

[4] = molecular target: Peroxisome proliferator-activated receptor gamma (Homo sapiens) (UniProt P37231); assay: OT_PPARg_PPARgSRC1_1440: Odyssey Thera (OT) 24-hour Protein-Complementation Assay for Peroxisome Proliferator-activated Receptor Gamma/ SRC-1 Co-activator (AID 2283388)
Summary of the method: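 HEK293T cells transiently transfected with PPARg and SRC-1 fused via (Gly4Ser)2 linker to split Venus YFP fragments (IFP1/IFP2) were dosed 24 h; fixed, Draq5-stained, imaged at 488/635 nm; nuclear/cytoplasmic fluorescence ratio scored versus DMSO baseline, gain-of-signal.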

[5] = CEETOX_H295R_ANDR: CeeTox H295R High-throughput Steroidogenesis Assay for Androstenedione (ANDR) (AID 2283436; active means hit-call score of the fitted dose curve at least 0.9, where 1 is the maximum; inactive means score below 0.9); conditions: actives raise or lower the signal
Summary of the method: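 Medium from 48 h chemical-treated H295R adrenal cells was extracted with MTBE and androstenedione measured by LC-MS/MS. Activity was fit in both directions relative to DMSO. Cytotoxic concentrations were re-tested after dilution until MTT viability reached ≥70%.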

[6] = CEETOX_H295R_11DCORT: CeeTox H295R High-throughput Steroidogenesis Assay for 11-Deoxycortisol (11DCORT) (AID 2283432; active means hit-call score of the fitted dose curve at least 0.9, where 1 is the maximum; inactive means score below 0.9;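 on AC50: 11-deoxycortisol secreted into the medium measured by LC-MS/MS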); conditions: actives raise or lower the signal
Summary of the method: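 H295R cells prestimulated 48 h with 10 uM forskolin, then exposed 48 h to chemical in 0.1% DMSO. 11-Deoxycortisol in medium quantified by HPLC-MS/MS after MTBE extraction; bidirectional fit versus DMSO. MTT viability read in same wells.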

[7] = CEETOX_H295R_OHPREG: CeeTox H295R High-throughput Steroidogenesis Assay for OH-Pregnenolone (OHPREG) (AID 2283434; active means hit-call score of the fitted dose curve at least 0.9, where 1 is the maximum; inactive means score below 0.9); conditions: actives raise or lower the signal
Summary of the method: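 Secreted 17alpha-hydroxypregnenolone measured by HPLC-MS/MS after liquid-liquid extraction. Human adrenal H295R cells received 48 h forskolin (10 uM) stimulation before 48 h chemical exposure at 0.1% final DMSO; MTT viability in same wells; bidirectional fit against DMSO.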

[8] = CEETOX_H295R_CORTIC: CeeTox H295R High-throughput Steroidogenesis Assay for Corticosterone (CORTIC) (AID 2283437; active means hit-call score of the fitted dose curve at least 0.9, where 1 is the maximum; inactive means score below 0.9); conditions: actives raise or lower the signal
Summary of the method: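 Medium corticosterone was quantified by tandem mass spectrometry following 48 hours of chemical exposure (0.1% DMSO) in human H295R cells previously stimulated 48 hours with 10 uM forskolin. Viability checked by MTT; chemicals diluted and retested when viability fell below 70%.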

[9] = CEETOX_H295R_CORTISOL: CeeTox H295R High-throughput Steroidogenesis Assay for Cortisol (AID 2283438; active means hit-call score of the fitted dose curve at least 0.9, where 1 is the maximum; inactive means score below 0.9;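 further: cortisol secreted into medium quantified by LC-MS/MS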); conditions: actives raise or lower the signal
Summary of the method: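 Cortisol synthesis by H295R cells is measured 48 h after chemical dosing, following a 48 h stimulation with 10 uM forskolin. Hormone is extracted and quantified by HPLC-MS/MS, and activity is fitted bidirectionally against the DMSO control.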

[10] = CEETOX_H295R_DOC: CeeTox H295R High-throughput Steroidogenesis Assay for DOC (AID 2283439; active means hit-call score of the fitted dose curve at least 0.9, where 1 is the maximum; inactive means score below 0.9); conditions: actives raise or lower the signal
Summary of the method: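 Steps: seed H295R, adhere overnight; 10 uM forskolin 48 h; replace with chemical medium (0.1% DMSO) 48 h; collect medium, MTBE extraction, HPLC-MS/MS for DOC. Viability then checked by MTT; cytotoxic chemicals diluted until viability ≥70%.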

Measured: AC50

CCCCCCCCC=O
inactive: [1] | [2] | [3] | [4]

CC(C)CCCCCCCOC(=O)c1ccc(C(=O)OCCCCCCCC(C)C)c(C(=O)OCCCCCCCC(C)C)c1
inactive: [1] | [2] | [3] | [4]

CCCCCCCCCCCCN
active: [1] 11 µM | [2] 10.6 µM
inactive: [3] | [4]

CCCCCCCCCCCCCCCC(=O)O
inactive: [1] | [2] | [3] | [4]

BrC1CCC(Br)C(Br)CCC(Br)C(Br)CCC1Br (configuration not stated)
inactive: [1] | [2] | [3] | [4]

CCC(=O)/C=C/C1C(C)=CCCC1(C)C (configuration not stated)
active: [1] 78.4 µM
inactive: [2] | [3] | [4]

CCCCCC(CO)CCC (configuration not stated)
inactive: [1] | [2] | [3] | [4]

CC1(C)[C@@H]2CC[C@@]1(C)[C@H](O)C2
inactive: [1] | [2]

CC(C)(C)C(=O)c1ccccc1
inactive: [1] | [2]

c1ccc2[nH]ccc2c1
inactive: [1] | [2] | [3] | [4]

OCCN1CCNCC1
inactive: [1] | [2] | [3] | [4]

CCCCCCCCCC=O
inactive: [1] | [2] | [3] | [4]

COc1c(Cl)c(Cl)c(Cl)c(Cl)c1Cl
inactive: [1]

O=C[C@@H](O)[C@H](O)[C@H](O)CO
inactive: [1] | [2] | [3] | [4]

Cc1ccc(O)c(C(C)(C)C)c1
active: [1] 50 µM
inactive: [2] | [3] | [4]

Cc1ccc(S)cc1
inactive: [3] | [4]
active: [1] 79.4 µM | [2] 79.8 µM

OCCOCCOCCOCCO
inactive: [1] | [2]

CCCCCCCCCCCCCCCCCC(=O)OCC(CC)CCCC (configuration not stated)
inactive: [1] | [2] | [3] | [4]

C[Si](O[Si](C)(C)C)O[Si](C)(C)C
inactive: [1] | [2] | [3] | [4]

CC1=CC(=O)NS(=O)(=O)O1
inactive: [1] | [2] | [3] | [4]

CCN(CC)c1ccc2c(-c3ccccc3C(=O)O)c3ccc(=[N+](CC)CC)cc-3oc2c1
active: [1] 12.7 µM | [2] 16.1 µM | [3] 12.2 µM | [4] 12 µM

CCCCCCCCCCN
active: [1] 59.8 µM | [2] 78.2 µM

O=C1C(c2[nH]c3ccc(S(=O)(=O)O)cc3c2O)=Nc2ccc(S(=O)(=O)O)cc21
inactive: [1] | [2] | [3] | [4]

CC(=O)C=CC1=C(C)CCCC1(C)C
inactive: [2] | [3] | [4]
active: [1] 50 µM

CCCCCCCCCCCCCCCC(=O)OC[C@H](O)[C@H]1OC(=O)C(O)=C1O
active: [2] 84.2 µM
inactive: [1] | [3] | [4]

O=C1NC(=O)c2ccccc21
inactive: [1] | [2] | [3] | [4]

OC1OC[C@@H](O)[C@H](O)[C@H]1O (some centres not stated)
inactive: [1] | [2] | [3] | [4]

NC(=O)NC1NC(=O)NC1=O (configuration not stated)
inactive: [1] | [2] | [3] | [4]

CC(C)=CCC[C@](C)(O)[C@@H]1CC=C(C)CC1
inactive: [1] | [2] | [3] | [4]

O=c1cc(-c2ccccc2)oc2cc(O)cc(O)c12
inactive: [5]

Nc1ccc(F)c([N+](=O)[O-])c1
inactive: [6] | [7] | [8] | [9] | [10]

CCCOCC(C)O (configuration not stated)
inactive: [3] | [4]

Cc1cccc(C)c1C
inactive: [6] | [7] | [8] | [9] | [10]

C=CC(C)(C)O
inactive: [6] | [7] | [5] | [8] | [9] | [10]

CC(=O)OCCOC(C)=O
inactive: [2] | [3] | [4]

COc1ccc(O)cc1
active: [2] 44.6 µM
inactive: [3] | [4]

C#C[C@]1(O)CC[C@H]2[C@@H]3CCC4=Cc5oncc5C[C@]4(C)[C@H]3CC[C@@]21C
active: [6] 5.4 µM | [7] 0.36 µM | [8] 14.5 µM | [9] 3.34 µM
inactive: [10]

CCN(CC)c1ccc(C(=C2C=CC(=[N+](CC)CC)C=C2)c2ccc(S(=O)(=O)O)cc2S(=O)(=O)[O-])cc1
inactive: [3] | [4]

Cc1ccc2n[nH]nc2c1
inactive: [6] | [7] | [8] | [9] | [10]

COc1cc(C(C)(C)C)c(O)c(C(C)(C)C)c1
inactive: [3] | [4]

O=C(Oc1ccccc1)c1ccc(O)cc1
inactive: [2] | [3] | [4]

CCCCCCCCCCC(CO)CCCCCCCC (configuration not stated)
inactive: [2] | [3] | [4]

CCCCCCCCCCCCCC(=O)O
inactive: [2] | [3] | [4]

CCC/C=C/C=O
inactive: [3] | [4]

CC1(C)[C@H](C(=O)OCc2cccc(Oc3ccccc3)c2)[C@@H]1C=C(Cl)Cl
inactive: [6] | [7] | [5] | [8] | [9] | [10]

CCCCc1ccc(N)cc1
inactive: [2] | [3] | [4]

O=C(O)CCCCCCCC(=O)O
inactive: [2] | [3] | [4]

CN(C)CCCN
inactive: [2] | [3] | [4]

COc1cc2ncnc(Nc3cccc(Cl)c3)c2cc1OC
inactive: [6] | [7] | [5] | [8] | [9]
active: [10] 0.496 µM

O=C(O)c1ccc(C(=O)O)cc1
inactive: [2] | [3] | [4]

NC(=O)Nc1ccc(Cl)cc1
inactive: [2] | [3] | [4] | [6] | [7] | [9] | [10]
active: [8] 27.6 µM

CC(C)C[C@H]1C(=O)N2CCC[C@H]2[C@]2(O)O[C@](NC(=O)[C@@H]3C=C4c5cccc6[nH]c(Br)c(c56)C[C@H]4N(C)C3)(C(C)C)C(=O)N12
inactive: [3] | [4]

CCN(CC)CCOC(=O)c1ccc(N)cc1
inactive: [3] | [4]

O=C(O)Cc1cccc2ccccc12
inactive: [3] | [4]

O=C(O)C[C@H](O)C[C@H](O)/C=C/c1c(C2CC2)nc2ccccc2c1-c1ccc(F)cc1
inactive: [9]
active: [6] 0.0625 µM | [7] 0.00206 µM | [5] 0.0768 µM | [8] 0.0418 µM | [10] 0.0331 µM

CC(C)(N)CO
inactive: [3] | [4]

CC1(C)C(=O)N(Br)C(=O)N1Cl
inactive: [3] | [4]

Cc1ccc(C(C)C)cc1O
inactive: [2] | [3] | [4]

Nc1cc([N+](=O)[O-])ccc1Cl
inactive: [6] | [7] | [5] | [8] | [9] | [10]
